In PubChem BioAssay (Tox21):
Unmarked numbers belong to inactive results. Where a call stands in place of a potency, no number is given. Calls of active or inactive are those of the source. Calls follow the shape of the dose curve; as a rule, active = well fitted curve in the direction sought with a large enough effect in the repeat runs; inconclusive = weak or mixed curves; inactive = flat fitted curve, though single readings scatter.

Assay: qHTS assay to test for compound auto fluorescence at 460 nm (blue) in HEK293 cells (AID 720678)
Conditions: blue autofluorescence 405/460 nm; series mostly up to 91.3 µM
Excerpt: National Center for Advancing Translational Sciences [NCATS]
NIH Chemical Genomics Center [NCGC]
U.S. Environmental Protection Agency [EPA]
National Institutes of Environmental Health Sciences [NIEHS]
National Toxicology Program [NTP]
U.S. Food and Drug Administration [FDA]
Compound auto fluorescence often interferes with screening of the compound library against various biological targets and signaling pathways. Some of these compounds may have fluorophoric properties. Such properties may interfere with the assay outputs resulting in false positives and/or negatives. To decrease such complications and ensure the compound activities are relevant in terms of biological response, the Tox21 10K compound library was screened for auto fluorescence.
From the fluorophores used as reporter signals in our screening assays, the auto fluorescence equivalencies of compounds against three fluorophores have been evaluated: Triamterene, Fluorescein and Rose Bengal sodium for blue, green and red fluorescence, respectively. The fluorescence intensities were measured using Excitation/Emission wavelengths at 405/460nm, 485/535nm and 540/590nm for blue, green and red labels, respectively. This assay includes the blue fluorescence data.
Tox21 Assay Protocol Summary:
2,000 HEK293 cells in 5 uL of culture medium containing 10% dialyzed FBS per well were dispensed into black wall/clear bottom 1536-well plates using a Multidrop Combi Dispenser (Thermo Scientific). The assay plates were incubated for 4-5 hr at 37C to allow cell attachment to the well bottom, followed by the transfer of 23 nL compound or DMSO vehicle by a pintool work station (Kalypsys, San Diego, CA). After the assay plates were incubated overnight at 37C and 5% CO2, fluorescence intensities in the assay plates were measured by an Envision (PerkinElmer, Shelton, CT) plate reader using three labels for measuring blue, green and red fluorescence at […] 460, 535 and 590nm respectively.

Row | Compound | Potency | fluorescence, % of triamterene
1 | CCC(=O)OCCc1ccccc1 | inactive | –
2 | C=C(c1ccc(C(=O)O)cc1)c1cc2c(cc1C)C(C)(C)CCC2(C)C | inactive | –
3 | Clc1ccc(C(Cn2ccnc2)OCc2ccsc2Cl)c(Cl)c1 (stereo not given) | inactive | –
4 | CCNc1nc(NC(C)CC)nc(OC)n1 (stereo not given) | inactive | –
5 | CC(C)(C)c1cc(/C=C2\SC(=N)NC2=O)cc(C(C)(C)C)c1O | inactive | –
6 | CC1=C(/C=C/C(C)=C/C=C/C(C)=C\C=O)C(C)(C)CCC1 | inactive | –
7 | CC1=C(/C=C/C(C)=C/C=C/C(C)=C/C(=O)Nc2ccc(O)cc2)C(C)(C)CCC1 | inactive | –
8 | COC(=O)[C@]1(C)CCC[C@@]2(C)[C@H]1CC=C1C=C(C(C)C)CC[C@@H]12 | inactive | –
9 | O=C(c1ccccc1)c1cc(Cl)ccc1O | inactive | –
10 | CCCCNc1c(C(=O)OCC)c(C)nc2c1cnn2CC | inactive | –
11 | CC(COC(=O)c1ccccc1)OC(=O)c1ccccc1 (stereo not given) | inactive | –
12 | Cc1ccc2ccc3cccc4ccc1c2c34 | inactive | –
13 | O=C(O)CCn1c2c(c3ccccc31)C[C@H](NS(=O)(=O)c1ccc(F)cc1)CC2 | inactive | –
14 | CC(C)N=C(N)/N=C(\N)Nc1ccc(Cl)cc1 | – | -0.225% [at 18.6 µM]
15 | CCCCCCOc1ccc(O)cc1 | inactive | –
16 | C[C@]12CC[C@H]3C(=CCc4cc(O)ccc43)[C@@H]1CCC2=O | inactive | –
17 | Cc1oc(-c2ccccc2)nc1CCOc1ccc(C[C@H](Nc2ccccc2C(=O)c2ccccc2)C(=O)O)cc1 | inactive | –
18 | CCCCCCCCCCCCCC[n+]1ccccc1 | inactive | –
19 | NCCCCCCNCCCCCCN | inactive | –
20 | O=C1c2c(O)ccc([N+](=O)[O-])c2C(=O)c2c([N+](=O)[O-])ccc(O)c21 | inactive | –

Row | Compound | Potency | fluorescence, % of triamterene
21 | O=C(O)c1cccc(Cl)n1 | inactive | –
22 | C[Si](C)(C)Cl | inactive | –
23 | CC(C)(c1cc(Br)c(O)c(Br)c1)c1cc(Br)c(O)c(Br)c1 | inactive | –
24 | CCN1CCN(c2cc(-c3ccc(F)cc3)c3c(n2)CCCCCC3)CC1 | inactive | –
25 | CCOC(=O)C1=C(C)NC(C)=C(C(=O)OCC)C1c1ccccc1/C=C/C(=O)OC(C)(C)C | inactive | –
26 | Cc1cn[nH]c1 | inactive | –
27 | CCCCCCCOC(=O)c1ccc(O)cc1 | inactive | –
28 | O=C(Oc1ccccc1)c1cccc(C(=O)Oc2ccccc2)c1 | inactive | –
29 | C[C@H]1O[C@@H](O[C@H]2[C@@H](O)C[C@H](O[C@H]3[C@@H](O)C[C@H](O[C@H]4CC[C@@]5(C)[C@H](CC[C@@H]6[C@@H]5C[C@@H](O)[C@]5(C)[C@@H](C7=CC(=O)OC7)CC[C@]65O)C4)O[C@@H]3C)O[C@@H]2C)C[C@H](O)[C@@H]1O | inactive | –
30 | CCCCCCCCCCCCN(CCO)CCO | inactive | –
31 | CC1(C)C(=O)N(Br)C(=O)N1Br | inactive | –
32 | CNCC[C@H](Oc1cccc2ccccc12)c1cccs1 | inactive | –
33 | O=C1Nc2ccc(Cl)cc2[C@@](C#CC2CC2)(C(F)(F)F)O1 | inactive | –
34 | C=C[C@](C)(O)CC[C@@H]1[C@@]2(C)CCCC(C)(C)[C@@H]2CC[C@@]1(C)O | inactive | –
35 | S=C(SSSSSSC(=S)N1CCCCC1)N1CCCCC1 | – | 0.0298% [at 18.6 µM]
36 | Oc1ccc(-c2ccccc2)c(Cl)c1 | inactive | –
37 | CC=O | inactive | –
38 | NC1(c2ccc(-c3nc4ccn5c(=O)[nH]nc5c4cc3-c3ccccc3)cc2)CCC1 | inactive | –
39 | NCCCC(O)(P(=O)(O)O)P(=O)(O)O | inactive | –
40 | CCOC(=O)N1CCC(=C2c3ccc(Cl)cc3CCc3cccnc32)CC1 | inactive | –
